According to PubChem BioAssay (NCI):
About 83,000 compounds went through this panel and 20% of them were active in at least one assay; those are over-represented in the sample as a whole.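 Cell lines were cultured in 96-well plates, exposed to a single compound concentration, and assessed for percent growth 48 hours later.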 Values without a mark were called inactive. Calls of active or inactive are those of the source. Rule for the calls: active = growth percent below 10; inactive = the rest.

Key:
Assay in all cases: NCI-60 one-dose screen, 48 h (100 = growth as untreated, 0 = no growth, -100 = all killed)
Details in all cases: 10 µM unless noted
DU-145 prostate = system: DU-145 prostate
K-562 leukemia = system: K-562 leukemia
MALME-3M melanoma = system: MALME-3M melanoma
MDA-MB-231 breast = system: MDA-MB-231 breast
RXF 393 renal = system: RXF 393 renal
SF-268 CNS = system: SF-268 CNS
SF-295 CNS = system: SF-295 CNS
SF-539 CNS = system: SF-539 CNS
UACC-257 melanoma = system: UACC-257 melanoma
M14 melanoma = system: M14 melanoma
HCT-15 colon = system: HCT-15 colon
HT29 colon = system: HT29 colon
SNB-75 CNS = system: SNB-75 CNS
SNB-19 CNS = system: SNB-19 CNS
U251 CNS = system: U251 CNS
PC-3 prostate = system: PC-3 prostate
SK-MEL-5 melanoma = system: SK-MEL-5 melanoma
UACC-62 melanoma = system: UACC-62 melanoma
LOX IMVI melanoma = system: LOX IMVI melanoma
SK-MEL-28 melanoma = system: SK-MEL-28 melanoma

Row | Structure (SMILES) | growth (DU-145 prostate) | growth (K-562 leukemia) | growth (MALME-3M melanoma) | growth (MDA-MB-231 breast) | growth (RXF 393 renal) | growth (SF-268 CNS) | growth (SF-295 CNS) | growth (SF-539 CNS) | growth (UACC-257 melanoma) | growth (M14 melanoma) | growth (HCT-15 colon) | growth (HT29 colon) | growth (SNB-75 CNS) | growth (SNB-19 CNS) | growth (U251 CNS) | growth (PC-3 prostate) | growth (SK-MEL-5 melanoma) | growth (UACC-62 melanoma) | growth (LOX IMVI melanoma) | growth (SK-MEL-28 melanoma)
1 | C=C(C)[C@@H]1CC[C@]2(C(=O)N3CCN(C)CC3)CC[C@]3(C)[C@H](CC[C@@H]4[C@@]5(C)CC[C@H](OC(=O)c6ccccc6C(=O)O)C(C)(C)[C@@H]5CC[C@]43C)[C@@H]12 | 104% | 102% | 97.4% | 96.9% | 111% | 92.8% | 104% | 97.6% | 107% | 99.3% | 103% | 109% | 85.1% | 95.4% | 105% | 91% | 99.5% | 101% | 99.1% | 105%
2 | Cc1cccc2c1C[C@@]1(C2=O)C(c2ccc(C(C)(C)C)cc2)=NOS1=O (stereo partly specified) | 103% | 77.8% | 93.3% | 86.1% | 100% | 94.7% | 99.2% | 108% | 95.8% | 88.8% | 72.1% | 98.1% | 101% | 93.5% | 88.2% | 68.8% | 90.3% | 73.8% | 76.6% | 110%
3 | Cn1cc(-c2csc(-c3c[nH]c4ccc(F)cc34)n2)c2ccnc(Cl)c21 | 51.2% | 53.3% | 121% | 60.9% | 67.8% | 92% | 85% | 68.9% | 39.3% | 57.4% | 5.69% (active) | 29.8% | 77.5% | 91.4% | 49.6% | 62.1% | 63.2% | 70.6% | 67.5% | 93.5%
4 | O=C(CN1CCCCCC1)Nc1nc2ccc(NCc3ccc(Cl)cc3)cc2s1 | 101% | 87.9% | 98.1% | 97.3% | 99.2% | 99.9% | 95.9% | 94.8% | 100% | 99.3% | 99.2% | 95.7% | 94.2% | 95.8% | 95.8% | 84.3% | 98.4% | 88.5% | 96.7% | 104%
5 | CCCCNC(=O)c1cc([N+](=O)[O-])cc(C2CCCCC2)c1O | 57.6% | 28.2% | 1.91% (active) | 31.4% | 42% | 43.9% | 15.9% | 47.9% | 24.6% | 44.4% | 42.7% | 69.7% | 58.6% | 40.3% | 24.1% | 27.1% | – | 20.3% | 36.2% | 34.3%
6 | CCOC(=O)C1=C(C)/C(=C\c2[nH]c(C)c(C(=O)OCC)c2C)N=C1C | 96.2% | 106% | 94.6% | 82.8% | 101% | 79.1% | 96.9% | 101% | 88.9% | 95.9% | 91.4% | 76.7% | 89.1% | 89.7% | 74.1% | 84.6% | 97.4% | 90.9% | 1.05% (active) | 88.3%
7 | COc1ccc(CNc2c3ccccc3nc3ccccc23)c(OC)c1 | 49.4% | 13.2% | 67% | 43.6% | 33.4% | 65.7% | 36.3% | 14.6% | 74.6% | 43.8% | 26% | 13.8% | 64.5% | 33.5% | 41.8% | 47.1% | 70.3% | 54.5% | 17.7% | 69.3%
8 | CC(=O)OC[C@]12CC[C@@H]([C@@H](C)c3nnc(-c4ccncc4)o3)[C@@H]1[C@H]1CC[C@@H]3[C@@]4(C)CC[C@H](OC(C)=O)C(C)(C)[C@@H]4CC[C@@]3(C)[C@]1(C)CC2 | 102% | 46.4% | 99.7% | 76.3% | 104% | 92% | 74.9% | 94.2% | 75.3% | 91% | 77.5% | 63.8% | 103% | 82.7% | 64.1% | 33.5% | 74.3% | 58.2% | 77.2% | 92.8%
9 | CCOC(=O)C(=CNc1cnc(Nc2ccc(N3CCOCC3)cc2)nc1Oc1ccc(OC)cc1)C(=O)OCC | 73% | 49.2% | 39% | 59.7% | 89.2% | 69.7% | 75.9% | 24.7% | 87.4% | 63.7% | 69.4% | 40.6% | -14.3% (active) | 41.7% | -19.4% (active) | 67.7% | – | 47.1% | 39.3% | 76.6%
10 | Nc1ccc(-c2csc(-n3[nH]c(=O)ccc3=O)n2)cc1 | 107% | 103% | 101% | 101% | 93.8% | 102% | 102% | 105% | 103% | 96.2% | 89.1% | 94.5% | 99% | 98.6% | 100% | 96.2% | -99.6% (active) | 101% | 102% | 108%
11 | COc1ccc(/C=C2\COc3ccc(O)cc3C2=O)cc1 | 111% | 24% | 96.1% | 92.8% | 115% | 99.4% | 108% | 102% | 106% | 90.8% | 77.5% | 80.1% | 96.8% | 96.7% | 85.5% | 95.2% | 99.3% | 85.7% | 74.3% | 102%
12 | COc1ccc(C#Cc2ccc(=O)oc2-c2cc(OC)c(OC)c(OC)c2)cc1O | 58.5% | 16.8% | 38.8% | 59.9% | 57.8% | 69.7% | 23.5% | 47.6% | 53% | 33.9% | 30.7% | 33.9% | 40.1% | 54.6% | 39.7% | 40.6% | 24.5% | 44% | 41.4% | 59%
13 | COc1cc(/C=N/Nc2ccc(Br)cc2)cc(OC)c1OC | 63.1% | 9.82% (active) | 55.5% | 47.5% | 102% | 52.5% | 60.9% | 63.5% | 84.6% | 18.4% | 18.9% | 29.2% | 87.5% | 91.6% | 65.5% | 60.9% | – | 36.8% | 13.5% | –
14 | CCN(CC)CCCN1C(=O)c2c(c(C)c3c(oc4ccc(OC)cc43)c2C)C1=O | 112% | 0.0716% (active) | 97.1% | 99.5% | 70.3% | 98.6% | 110% | 91.8% | 103% | 104% | 94.9% | 90.9% | 109% | 94.4% | 96.4% | 97.4% | 75.1% | 102% | 96.9% | 94.1%
15 | O=S(=O)(NCCNc1nccc(-c2c(-c3cccc(O)c3)nc3occn23)n1)c1ccc(Br)cc1 | 44.8% | 17.2% | 15% | 34.7% | 28.8% | 40.8% | 78.3% | 48.7% | 20.8% | 17.8% | 67.3% | 19.1% | 56.5% | 65.8% | 41% | 29.9% | 4.04% (active) | 5.9% (active) | 25.2% | 26.1%
